Compound activity from PubChem BioAssay.
This excerpt belongs to a sample that is enriched for hits.
Pf Dd2 growth – qHTS Primary assay for Inhibitors of Plasmodium falciparum Dd2 growth in vitro; actives 4.3% (n = 120,000); Potency, µM (top dose mostly 28.9 µM), for inactives: top-dose activity, negative = inhibition, usual class: inhibitors; P. falciparum Dd2 growth, SYBR Green, 72 h; active means well fitted inhibition curve with a large enough effect;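 further: plate controls were DMSO vehicle for no effect and reference drug for full effect; nearly all actives have a fitted effect of over 65% in size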
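Readout: SYBR Green fluorescence, 485 nm excitation, 535 nm emission, after ~16 h lysis at 37C. Before that, Dd2-infected red cells (2.5% hematocrit) grew 72 h with compound, 29 uM top final concentration.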
Active calls of the source: *; [ ] = another dose, or the depositor's remark. Potency means the concentration at half of the fitted maximal effect.

Results for COCc1nnc2n1CCC(NC(=O)c1ccco1)CC2 (centres undefined) ?
Pf Dd2 growth: 12%

How did O=C(c1coc(COc2ccc(F)cc2Cl)n1)N1CCCCO1 do in these assays?
Pf Dd2 growth: -24%

What do the screens show for `Cc1cc(C(=O)NCc2ccc(F)cc2)c2c(C3CCNC3)noc2n1` (centres undefined)?
Pf Dd2 growth: 15%

Results for COc1ccc(-c2cc(-c3ccc4c(c3)CNC4=O)cn3cncc23)cc1 ?
Pf Dd2 growth: 4.5µM*

What do the screens show for `COc1ccc(C(=O)N[C@@H]2CN(S(C)(=O)=O)C[C@H]2CN(C)C)c(C)c1`?
Pf Dd2 growth: inactive

Results for Cc1nn2c(c1-c1ccccc1Oc1ccccc1)N(C(=O)C1CCC1)CCC2 ?
Pf Dd2 growth: -2%[44.1 µM]

How did Cc1nc(NCc2csc(-c3cnccn3)n2)cc(C2CC(O)C2)n1 (centres undefined) do in these assays?
Pf Dd2 growth: -27%

How did COc1ccc([C@H]2C[C@@H](O)[C@@H](O)[C@@H]2NS(=O)(=O)c2ccccc2)cc1 do in these assays?
Pf Dd2 growth: -5%[44.1 µM]

How did O=C(Cc1ccc(Cl)cc1)N1CCC(n2cc(-c3nc(-c4ccccc4)no3)nn2)C1 (centres undefined) do in these assays?
Pf Dd2 growth: -16%

What do the screens show for `Cc1ccc(C(=O)N2CCCCCCNC(=O)[C@@H]3C[C@@H](c4nc(-c5cnccn5)no4)C[C@@H]32)s1`?
Pf Dd2 growth: -11%

Results for COc1ccccc1NC(=O)C1=C(C)Nc2nc(SCC(=O)c3ccc(C)cc3)nn2C1c1ccc(F)cc1 (centres undefined) ?
Pf Dd2 growth: 22%

Results for Cc1cc2c(n1-c1ccc(C(=O)NCc3ccc(OC(C)C)cc3)cc1)CCCC2 ?
Pf Dd2 growth: -13%

Results for Cc1ccc(NC(=O)C2Cn3cccc3C(=O)N2)cc1F (centres undefined) ?
Pf Dd2 growth: 21%

How did OCc1cccc(-c2ccc3ncc(Nc4ccc(OCCN5CCCC5)cc4)n3n2)c1 do in these assays?
Pf Dd2 growth: 0.79µM*

How did COCCN1CCC(N2CCN(S(=O)(=O)c3ccc(C)c(C)c3)CC2)C1=O (centres undefined) do in these assays?
Pf Dd2 growth: -14%

How did C(Cc1noc(C2CNC2)n1)OCC1CC1 do in these assays?
Pf Dd2 growth: 5µM*

What do the screens show for `Cc1ccc(CSCC(=O)N2CCN(c3cc(Cl)ccc3C)CC2)cc1`?
Pf Dd2 growth: inactive

Results for CN(C)[C@@H]1CN(C(=O)c2ccc(C#N)cc2)CC[C@]1(O)c1ccccc1 ?
Pf Dd2 growth: inactive[5.79 µM]

Results for Cc1cccc2c(C3CCN(C(=O)c4c(Cl)cc(Cl)cc4Cl)CC3)c[nH]c12 ?
Pf Dd2 growth: -17%

Results for CC1(C)CC(=O)C=C(C(=O)N2CCCC(N3CCN(c4ccccc4F)CC3)C2)O1 (centres undefined) ?
Pf Dd2 growth: -10%

How did Cc1cc(C(=O)N[C@@H]2CN(Cc3ccccn3)C[C@H]2CN(C)C)n[nH]1 do in these assays?
Pf Dd2 growth: 19%

How did C1CNCC(c2nc(CCOCC3CCOCC3)no2)C1 (centres undefined) do in these assays?
Pf Dd2 growth: -4%

Results for CCC(=O)C1=C(c2ccc(Cl)cc2)N(C(=O)CC)n2c(C)nnc2S1 ?
Pf Dd2 growth: 2.8µM*

How did COc1cccc(CC(=O)NC2CCCN(c3cc(-c4ccc(F)cc4)[nH]n3)C2)c1 (centres undefined) do in these assays?
Pf Dd2 growth: inactive

Results for COc1cccc(CN2CCc3nn(C)c(=O)n3CC2)c1OC ?
Pf Dd2 growth: 40%

How did COc1ccc(Cl)cc1C(=O)N1CCC(Oc2ccc3c(cnn3CCC(=O)O)c2)CC1 do in these assays?
Pf Dd2 growth: 0%

How did COc1ccc(O)cc1CN1CCC2(CCNCC2)C1 do in these assays?
Pf Dd2 growth: -15%

How did O=C([C@H]1C[C@H](Oc2ccccc2)CN1Cc1ccc2[nH]ccc2c1)N1CCOCC1 do in these assays?
Pf Dd2 growth: -1%

What do the screens show for `Cc1cnc(NC(=O)c2ccc3c(c2)OCCN(C2CCC2)C3)s1`?
Pf Dd2 growth: inactive

Results for Cc1cc(C)c(CNC(=O)c2nc(-c3cccc(N4CCOCC4)c3)cc3[nH]ccc23)c(=O)[nH]1 ?
Pf Dd2 growth: 8.9µM*

Results for CC(=O)NCc1cn[nH]c1-c1ccc(Cl)cc1 ?
Pf Dd2 growth: -6%

Results for CN(C)c1ncccc1CNC(=O)COc1ccccc1Cl ?
Pf Dd2 growth: -12%

Results for CSc1ccc(C(=O)N2CCN(Cc3ccccc3)CC(O)C2)cc1 (centres undefined) ?
Pf Dd2 growth: -5%

How did COc1ccccc1NC(=O)C1=C(C)Nc2nnnn2C1c1ccc(C(F)(F)F)cc1 (centres undefined) do in these assays?
Pf Dd2 growth: -16%

What do the screens show for `O=C(NCc1nc(-c2cccc(F)c2)c(-c2ccccn2)[nH]1)N1CCCC1`?
Pf Dd2 growth: 2%

What do the screens show for `CCOCC(=O)N1C[C@@H](Oc2ccccc2)C[C@H]1C(=O)N1CCOCC1`?
Pf Dd2 growth: 14%

Results for C=Cc1ccc(Cn2c(=O)c(-c3noc(CC)n3)c3n(c2=O)CCCC3)cc1 ?
Pf Dd2 growth: -1%

How did CN1CCN(c2ccc3nnc(-c4cc(C(=O)Nc5cccc(Cl)c5)ccn4)n3n2)CC1 do in these assays?
Pf Dd2 growth: inactive

Results for CC1CCC(NC(=O)c2ccc3c(c2)N(Cc2ccccc2F)C(=O)c2ccccc2S3(=O)=O)CC1 (centres undefined) ?
Pf Dd2 growth: -14%

How did CN1CCN([C@@H]2[C@H](O)[C@H](CO)O[C@@H]2CNC(=O)c2ccco2)CC1 do in these assays?
Pf Dd2 growth: -11%[44.1 µM]

Results for Cc1noc(C)c1[S+](=O)([O-])N1CCC2(CC1)Cc1ccccc1NC2=O ?
Pf Dd2 growth: -11%

How did COc1ccc(Nc2cc(C)nc(-n3nc(C)cc3C)n2)cc1Cl do in these assays?
Pf Dd2 growth: 3.5µM*

Results for O=C(O)Cn1ccc2cc(OCC3CCN(C(=O)OC4CCCC4)CC3)cnc21 ?
Pf Dd2 growth: inactive

How did CCOc1cccc(C2c3c(-c4cc(C)ccc4O)n[nH]c3C(=O)N2Cc2ccco2)c1 (centres undefined) do in these assays?
Pf Dd2 growth: 10µM*

Results for COc1ccc(-c2c3c(=O)n(C)c(=O)n(C)c3c3c(-c4cccc(C)c4)nc4ccccc4n23)cc1 ?
Pf Dd2 growth: 40%

What do the screens show for `Cc1noc(-c2ccc3c(c2)OCO3)c1C(=O)NCCCCc1ccccc1`?
Pf Dd2 growth: inactive

What do the screens show for `O=C(Nc1ccc2c(N3CCOCC3)ncnc2c1)c1ccc(F)c(Cl)c1`?
Pf Dd2 growth: 2.5µM*

What do the screens show for `CCCN1CCN(c2ncnc3sc(C(=O)Nc4ccc(OC(F)(F)F)cc4)c(C)c23)CC1`?
Pf Dd2 growth: 5µM*

How did CC(C)NC(=O)C1COC2(CCN(C(=O)CC(C)(C)C)CC2)N1C(=O)c1ccccc1 (centres undefined) do in these assays?
Pf Dd2 growth: -25%

What do the screens show for `CCC(=O)N1Cc2ccccc2CC2(CCCN2Cc2ccccn2)C1` (centres undefined)?
Pf Dd2 growth: 5%

How did COc1ccc(CNC(=O)[C@@H]2CCC[C@@H](NC(=O)c3ccc(C#N)cc3)CN(C)C(=O)C2)cc1 do in these assays?
Pf Dd2 growth: 4%

What do the screens show for `O=C(c1cccc(C(F)(F)F)c1)N1CCOCC2(CN(Cc3cc(F)cc(F)c3)C2)C1`?
Pf Dd2 growth: inactive
